In PubChem BioAssay (NCI):
About 83,000 compounds went through this panel and 20% of them were active in at least one assay; those are over-represented in the sample as a whole.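 Values shown are percent growth following 48 h exposure of cells in 96-well plates to a single concentration of compound; below 10 was considered active.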 Values without a mark were called inactive. Active and inactive are the calls of the source.

Tests used:
Assay in all cases: NCI-60 one-dose screen, 48 h (100 = growth as untreated, 0 = no growth, -100 = all killed)
Conditions in all cases: 10 µM
[1] = system: RPMI-8226 leukemia
[2] = system: OVCAR-5 ovarian
[3] = system: OVCAR-4 ovarian
[4] = system: SK-OV-3 ovarian
[5] = system: IGROV1 ovarian
[6] = system: OVCAR-3 ovarian
[7] = system: HS 578T breast
[8] = system: NCI/ADR-RES ovarian
[9] = system: T-47D breast
[10] = system: BT-549 breast
[11] = system: MDA-MB-435 melanoma
[12] = system: SW-620 colon
[13] = system: MCF7 breast
[14] = system: HCT-116 colon
[15] = system: HCC-2998 colon
[16] = system: KM12 colon
[17] = system: OVCAR-8 ovarian

Structure (SMILES) | growth [1] | growth [2] | growth [3] | growth [4] [%] | growth [5] | growth [6] | growth [7] | growth [8] | growth [9] | growth [10] | growth [11] | growth [12] | growth [13] | growth [14] | growth [15] | growth [16] | growth [17] [%]
C/C(=N\Nc1nc2ccccc2s1)c1ccncn1 | -26.4% (active) | 38.9% | -12.3% (active) | 37.7 | -22.2% (active) | 21.2% | 73.5% | 22.9% | -0.411% (active) | 46.3% | 46.2% | 31.2% | 4.99% (active) | 5.21% (active) | 46.3% | 39.1% | –
COc1ccc(N2C(=O)C3c4[nH]c5ccc(OCc6ccccc6)cc5c4C4CCC(C(C)C)CC4C3C2=O)cc1 (stereo unspecified) | 86.9% | 84.4% | 47.7% | 116 | 59.6% | 109% | 92.7% | 109% | 104% | 104% | 104% | 87.9% | 95.2% | 109% | 116% | 105% | –
Cc1cc(C)c(NC(=O)c2sc3nc4c(cc3c2N)C(=O)CCC4)c(C)c1 | 31.8% | – | – | 10.4 | 35.4% | 13.2% | 17.7% | -8.04% (active) | 40.6% | 56.7% | -34.4% (active) | 15.6% | 16.8% | 23.1% | 30.9% | 27.3% | 45.6
N#Cc1c(C#N)c(SSc2c(C#N)c(C#N)c(N)n2-c2ccccc2)n(-c2ccccc2)c1N | 125% | 91.8% | 76.8% | 115 | 94.5% | 127% | 99.6% | 101% | 96.5% | 109% | 114% | 98.7% | 104% | 104% | 96.3% | 106% | –
NC(=O)SCC(=O)Nc1ccc(S(N)(=O)=O)cc1 | 108% | – | 106% | 108 | 112% | 107% | 99.6% | 105% | 98.2% | 111% | 106% | 99.2% | 104% | 109% | 102% | 101% | 104
CC[C@H](C)C(=O)O[C@H]1CCC=C2C=C[C@H](C)C(CCC3C[C@@H](O)CC(=O)O3)[C@H]21 (stereo partly specified) | 96.8% | – | 98.7% | 70.9 | 42.5% | 112% | 59.4% | 21.5% | 105% | 78.2% | 84.4% | 71.6% | 83.6% | 46.4% | 89% | 103% | 45.2
CC1(C)Cc2c(sc3ncn4nc(-c5ccc(O)cc5)nc4c23)CO1 | – | 86.6% | 64.1% | 79.8 | 75.5% | 86.5% | 65.3% | 64.7% | 48.7% | 65.1% | 77.4% | 94.5% | 66.5% | 81.7% | 118% | – | 58.5
CCN(CC)CCNC(=O)c1ccc(NC(C)=O)cc1 | 112% | – | 108% | 102 | – | 121% | 99.8% | – | 99.7% | 106% | 101% | 107% | 101% | 105% | 102% | 108% | 106
COc1cc(NC(=O)CCSc2nc3ccc(Cl)cc3c(=O)n2Cc2ccccc2)cc(OC)c1OC | – | 88.8% | 61.5% | 82 | 101% | 93.4% | 40.3% | 84.3% | 64.2% | 73% | 89% | 86.2% | 70% | 53% | 100% | – | 73.9
C#Cc1ccc(-n2c(/C=C/c3ccc4ccccc4c3)nc3ncccc3c2=O)cc1 | – | 105% | -3.79% (active) | 68.9 | 52.7% | 17% | 72.8% | 42.5% | 42.7% | 52.4% | 12.8% | 19.2% | 18.6% | 21% | 31.1% | – | 38.5
O=C(/C=C/c1cc2ccccc2[nH]c1=O)c1ccc2c(c1)OCO2 | – | 104% | 88% | 102 | 92.5% | 102% | 93.8% | 105% | 72.2% | 84.2% | 95.7% | 99.6% | 80.6% | 81.6% | 105% | – | 96.1
O=C(CNC(=O)OCc1ccccc1)NCC(=O)Oc1ccc([N+](=O)[O-])cc1 | 112% | 109% | 99.2% | 100 | 109% | 111% | 137% | 96.2% | 103% | 101% | 98.4% | – | 95.8% | 93.7% | – | 102% | –
O=C(CCCCCCC(=O)Nc1cccnc1)NO | -14.9% (active) | 60.8% | 16.1% | 78.9 | 31% | 25.1% | 34.6% | 2.65% (active) | -28.7% (active) | 69.5% | 19.8% | 35.6% | 35.3% | 9.09% (active) | 40% | 6.19% (active) | –
O=C1/C(=C\c2ccccc2)CN(C(=O)c2ccccc2F)C/C1=C\c1ccccc1 | – | 64.9% | 28.8% | 36.6 | -11.2% (active) | -20.1% (active) | -10.1% (active) | 23.8% | 42.7% | -24.6% (active) | -35.6% (active) | -71.7% (active) | -37.6% (active) | -84.8% (active) | -84.1% (active) | – | 10.6
COc1ccc(N=C2C(=Nc3ccc(OC)cc3)N(c3ccc(N(C)C)cc3)C(=S)N2c2ccc(OC)cc2)cc1 | -12.4% (active) | 34.9% | – | 87.9 | 107% | 106% | 19.6% | 95.8% | 91.1% | 75.1% | 86.5% | 94.7% | 84.9% | 81.6% | 105% | 86.8% | –
O=[P@@]1(c2ccccc2)O[C@H](COCc2ccccc2)[C@@H](OCc2ccccc2)[C@H](OCc2ccccc2)[C@H]1O | 89.6% | 99.3% | – | 38.7 | – | 59.5% | -10.7% (active) | 73.4% | 72.8% | 56.9% | 95.6% | 104% | 51% | 69.8% | 103% | 98.1% | 45
C=C(Cl)[C@@](Cl)(CBr)CC[C@@H](Br)C(C)(C)Cl | -59.4% (active) | -46.3% (active) | -37% (active) | 93.5 | 29.6% | -96.2% (active) | -29% (active) | -66.6% (active) | -58.9% (active) | 78.6% | -24.2% (active) | -61.7% (active) | -51.7% (active) | -94.6% (active) | -96.9% (active) | -94.2% (active) | –
CCCCCCCCCCCCC1C/C=C\CCCC(=O)O1 (stereo unspecified) | 89.7% | 101% | – | 95.5 | 110% | 107% | 113% | 119% | 91.2% | 127% | 105% | 104% | 91.7% | 105% | 129% | 112% | 104
